Hits are enriched below; roughly 19% of the tested compounds scored in any of these assays.
DT40 TDP1 CPT = qHTS for Inhibitors of human tyrosyl-DNA phosphodiesterase 1 (TDP1): qHTS in cells in presence of CPT; chicken DT40 Tdp1-/-;hTDP1 cells + 20 nM CPT, ATP luminescence, 48 h; Potency, µM (highest dose often 46.2 µM), for inactives: at the top dose activity change, negative = growth inhibition, hits mostly inhibitors; 420,000 compounds, 12% hits; AID 686979, 2013; also: potency is read from the fitted curve at half-maximal effect; % is scaled to controls: 0 for no effect and ±100 for the full control effect; nearly all actives have a fitted effect of over 55% in size
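Chicken DT40 Tdp1-/- cells complemented with human TDP1, 400 cells/well, exposed to compounds plus 20 nM camptothecin for at least 48 h at 37 C; viability read as ATP content by CellTiter-Glo luminescence.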
BCR signal inh = qHTS Assay to Find Inhibitors of Chronic Active B-Cell Receptor Signaling; ABC-DLBCL IkBa-CBG/CBR reporter, luminescence ratio, 4 h; Potency, µM (doses to about 46.1 µM), without a hit: at the highest dose activity change, negative = inhibition, actives largely listed as inhibitors; 340,000 compounds, 0.05% hits; AID 493014, 2011; active = well fitted inhibition curve with a large enough effect in the signal ratio, with a control signal flat, not every such curve was filed as active; inconclusive = small, poorly fitted or top-dose-only effect, or effect the other way, or a change in a side signal; the % refers to the signal ratio;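 also: potency is read from the fitted curve at half-maximal effect; plate controls were basal doxycycline-induced cells for no effect and cells given 10 µM MG132 for full effect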
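TMD8 human ABC-DLBCL cells with doxycycline-inducible IκBα–green luciferase fusion and unfused red luciferase, in 0.5% FBS medium; compounds up to 46 uM, 4 h at 37C. Green/red luminescence ratio, filter-overlap corrected, fitted to concentration-response curves.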
SW480 rereplic = A quantitative high throughput screen for small molecules that induce DNA re-replication in SW480 colon adenocarcinoma cells; SW480 DNA re-replication, Hoechst DNA content imaging, 48 h; Potency, µM (top dose mostly 46.1 µM), for inactives: top-dose re-replication activation, hits mostly activators; 340,000 compounds, 1.8% hits; AID 624297, 2012; also: potency is read from the fitted curve at half-maximal effect; % of control where 0% means no effect; nearly all actives have a fitted effect of over 55% in size
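250 cells/well; 23 nL cpd via pin tool; 48 hr, 37 C, 5% CO2; Hoechst 40 min; imager read of total nuclear intensity, ex 405/em 500-530 nm.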
IL1B secr inh = qHTS for Inhibitors of Inflammasome Signaling: IL-1-beta AlphaLISA Primary Screen. 360,000 compounds, 4.7% hits. THP-1 LPS/ATP IL-1B secretion, AlphaLISA, 16 h; stronger effect = lower value. activity change, % at 57.5 µM; in the data active = activity change below about -50%; inconclusive = mostly about -30% to -49%; also: % is scaled to controls: 0 for no effect and ±100 for the full control effect
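Secreted IL-1B measured by AlphaLISA bead assay after 16 h compound exposure of THP-1 cells; compounds (final up to 57.5 uM) added 1 h before LPS (250 ng/mL) and ATP (1.25 mM) stimulation; lower signal means less secretion.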
TDP1 cell noCPT = qHTS for Inhibitors of human tyrosyl-DNA phosphodiesterase 1 (TDP1): qHTS in cells in absence of CPT; DT40 Tdp1-/- hTDP1 cells, no CPT, ATP luminescence, 48 h; 420,000 compounds, 15% hits; Potency, µM (top dose mostly 46.2 µM), for the others: top-dose activity change, negative = growth inhibition, hits mostly inhibitors; also: potency is read from the fitted curve at half-maximal effect; % is scaled to controls: 0 for no effect and ±100 for the full control effect; nearly all actives have a fitted effect of over 55% in size
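Camptothecin absent (DMSO only). Human TDP1-complemented DT40 knockout cells, 400 cells/well, 37 °C for minimum 48 hr; ATP measured via CellTiter-Glo, 30 min dark incubation, luminescence.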
MCF10A rerep = A quantitative high throughput screen for small molecules that induce DNA re-replication in MCF 10a normal breast cells; MCF 10A DNA re-replication, Hoechst nuclear intensity, 48 h; AID 624296, 2012; Potency, µM (series often up to 46.1 µM), inactives show at the top dose activity, positive = re-replication, hits mostly activators; 350,000 compounds, 2.9% hits; also: potency is read from the fitted curve at half-maximal effect; % of control where 0% means no effect; nearly all actives have a fitted effect of over 50% in size
Active calls of the source: *; u = inconclusive; x = not tested or not shown; [ ] = dose if it differs, or a comment. Unless noted, calls follow the shape of the dose curve; as a rule, active = well fitted curve in the direction sought with a large enough effect; inconclusive = small, poorly fitted or top-dose-only effect, or another doubt; inactive = no such curve, though single readings can be large; an effect the other way counts as inactive or inconclusive.

SMILES	DT40 TDP1 CPT	BCR signal inh	SW480 rereplic	IL1B secr inh	TDP1 cell noCPT	MCF10A rerep
COC(=O)[C@@]1(Cc2ccc(OC)cc2)[C@H]2c3cc(C(=O)N4CCCC4)n(CCO)c3C[C@H]2CN1C(=O)c1ccccc1	0%	0%	-3%	-17	-5%	24%
Cc1ccc(C)c(NC(=O)Cn2c(=O)oc3cc(S(=O)(=O)NCc4ccccc4)ccc32)c1	13µM*	x	x	x	8.2µM*	x
COc1ccc(CC(N)c2csc(Nc3nccc(C(F)(F)F)n3)n2)cc1 (centres undefined)	u	x	x	-56*	u	x
Cc1cc(C(=O)NCc2cccs2)c(C)o1	26µM*	u	u	-12	18µM*	24%
CC(C)NC(=O)c1ccc2c(=O)n(C3CCCC3)c(=S)[nH]c2c1	-20%	-1%	-17%	-6	-14%	12%
Cc1ccc(NC(=S)NNc2ncc(C(F)(F)F)cc2Cl)cc1	u	9%	10%	-16	u	22%
O=C(Cc1ccc(Br)cc1)Nc1cccc(S(=O)(=O)N2CCOCC2)c1	-8%	u	-25%	0	-23%	-3%
O=C(/C=C/c1ccccc1)Oc1cccc2cccnc12	u	u	u	-2	8.2µM*	u
Cc1ccccc1-c1nc2c3ccccc3nc(=S)n2[nH]1	4.1µM*	u	15%	11	3.3µM*	7.3µM*
CCN(C(=O)c1cc2c(=O)[nH]c3ccc(C)cc3c2s1)c1ccc(F)cc1	u	9%	u	22	u	16µM*
FC(F)Sc1ccc(NC(=S)NCc2ccccc2)cc1	26µM*	0%	18%	-92*	u	u
O=C1/C(=C/c2ccccc2)NC(=S)N1C(c1ccccc1)c1ccccc1	4.6µM*	-4%	u	19	5.8µM*	u
COc1cc(C)cc(C(=O)C=Cc2ccccc2)c1O	u	x	u	-59*	u	u
Cc1ccc(/C=N/n2c(C3CCCCC3)n[nH]c2=S)cc1	-14%	u	-3%	-15	u	24%
COc1ccc(-c2cc([C@H]3[C@H]4C=CC[C@@H](C)[C@@H]4C(=O)N3Cc3ccccc3)ccc2F)cc1	13µM*	2%	-8%[9.22 µM]	10	15µM*	u
C#C[C@]1(O)CCC2C3CCC4=CC(=O)CCC4C3CC[C@@]21C (some centres undefined)	x	x	3%	x	x	-6%
ONC(=Nc1ccccc1Cl)c1c(F)cccc1F	u	x	-14%	0	u	5%
CCCCCCCCCCCCN1[C@@H](CC(C)=O)c2cc(F)ccc2S1(=O)=O	u	x	-10%	0	u	4%
CCN(Cc1ccncc1)C(=O)c1cc(COc2ccc(OC)cc2Cl)on1	16µM*	3%	-2%	-23	u	0%
O=C(CCC(=O)c1ccc(F)cc1)OCc1nnc(-c2ccc([N+](=O)[O-])cc2)o1	-27%	0%	-4%	9	1%	2%
Cc1ccc(-c2nnc(SCC(C)C)n2C)cc1	u	u	0%	u	21µM*	3%
Cc1nc2ccccn2c1-c1ccnc(=S)[nH]1	5.8µM*	-1%	-10%	0	23µM*	-8%
CC(C)C(NS(=O)(=O)c1cccs1)C(=O)N(C)Cc1ccccc1 (centres undefined)	-15%	5%	3%	-2	-4%	2%
O=c1oc2ccc3ccccc3c2cc1-c1nnc(-c2ccccc2)o1	u	u	1%	-58*	u	1µM*
COc1ccccc1C(=O)OCc1c(-c2ccccc2)ncc2ccccc12	16µM*	u	u	-19	u	u
SMILES	DT40 TDP1 CPT	BCR signal inh	SW480 rereplic	IL1B secr inh	TDP1 cell noCPT	MCF10A rerep
O=C(c1cc2ccccc2o1)N(Cc1nnc(-c2ccccc2Cl)o1)C1CC1	-20%	u	1%	-1	u	12%
CCc1c(C2CC2)ncn1Cc1cccc(-c2ccccc2)c1	1.8µM*	x	x	-60*	1.8µM*	x
Cc1c(Cl)cccc1NC(=O)C(=O)NCCc1csc(-c2cccc(F)c2)n1	-9%	x	x	x	-20%	x
Cc1oc(C)c2c(=O)cc(-c3ccc4c(c3)OCO4)cc(OC(=O)c3ccccc3Cl)c12	23µM*	x	x	x	u	x
COc1ccccc1NC(=S)NNC(=O)c1ccc(Cl)cc1Cl	u	u	-6%	14	u	u
Cc1ccc(C)n1-c1c(C(=O)NCC(C)c2ccccc2)sc2ncccc12 (centres undefined)	21µM*	x	x	x	18µM*	x
Cc1ccccc1CNS(=O)(=O)c1c(C(=O)N2CCCCC2)c(C)n(C)c1C	9%	-1%	5%	-9	11%	19%
Cc1occc1C(=O)Nc1ccc(OCc2ccccc2)cc1	-14%	11%	0%	31	16µM*	16%
Cc1cc(OC(C)C)nc(-c2ccccc2O)n1	-4%	6%	0%	-17	-16%	u
COc1cccc(-c2noc(-c3ccc(Cl)nc3)n2)c1	u	u	u	-75*	-18%	7%
CNC(=O)CSc1cn(CC(=O)N2CCCCCC2)c2ccccc12	-16%	x	x	x	-15%	x
c1ccc(CSC2=NCCCN2)cc1	3%	-8%	-1%	u	0%	0%
CCCOc1cccc(C(=O)NC(=S)Nc2cccc(C(F)(F)F)c2)c1	u	u	u	-57*	u	1%
COc1ccc(C)cc1-n1c(SCC(=O)Nc2cccc(C(=O)O)c2)nc2ccccc2c1=O	4%	u	-1%	-7	0%	5%
O=C(O)c1nn(CCOc2cccc(Br)c2)c(=O)c2ccccc12	10%	u	-10%	13	5%	-2%

Compound activity deposited in PubChem by National Center for Advancing Translational Sciences (NCATS).
